# In PubChem BioAssay (NCATS):
# Inconclusive results are not listed. Values without a mark were called inactive. Calls of active or inactive are those of the source. Calls come from the whole dose curve; as a rule, active = well fitted inhibition curve with a large enough effect; inconclusive = small, poorly fitted or top-dose-only effect; inactive = no such curve, though single readings can be large or run the other way.
# Test system: Zika virus NS2B-NS3 protease (unlinked complex)
# Test: Primary screen GU Rhodamine qHTS for Zika virus inhibitors: Unlinked NS2B-NS3 protease assay (AID 1347159); note: nearly all actives have a fitted effect of over 60% in size; note: potency is the fitted concentration of half-maximal effect
# Settings: Recombinant ZIKV NS2B-NS3 protease, Rhodamine110 substrate fluorescence; series mostly up to 107 µM; activity change, negative = inhibition: at the top concentration
# Summary of the method: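 Enzyme 25 nM in Tris-HCl pH 8.0 + 0.01% Tween 20; compounds up to 114 microM, 15 min RT dark; + Rhod110 substrate 1.5 microM; read t0 and 15 min; delta fluorescence → % inhibition → 4-parameter Hill fit.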
# % is set by controls: 0 for no effect and ±100 for the full control effect.
Structure (SMILES),"activity change, negative = inhibition",Potency
CC1(C)CC2C3=CCC4C5(C)CCC(OC6OC(CO)C(O)C(OC7OC(CO)C(O)C(OC8OC(CO)C(O)C(OC9OC(COC%10OC(CO)C(O)C(O)C%10O)C(O)C(O)C9O)C8O)C7O)C6O)C(C)(C)C5CCC4(C)C3(C)CCC2(C(=O)O)CC1O (stereo not drawn),-21.5% [at 19.1 µM],–
O=C(O)CCc1cc2ccoc2cc1O[C@@H]1O[C@H](CO[C@@H]2OC[C@](O)(CO)[C@H]2O)[C@@H](O)[C@H](O)[C@H]1O,3.61% [at 57.1 µM],–
C=CC(C)(O)CO[C@@H]1O[C@H](CO)[C@@H](O)[C@H](O)[C@H]1O (stereo partly drawn),8.55%,–
CC(=O)[C@@H]1CC[C@]2(C(=O)O)CC[C@]3(C)C(CCC4[C@@]5(C)CC[C@H](O)C(C)(C)C5CC[C@]43C)C12 (stereo partly drawn),-17.9% [at 57.1 µM],–
CC(=O)NCCCCn1c2c(c3ccccc31)C(=O)NCC2,-13.4%,–
C=C1CC23CC1(O)CCC2C1=CC2OC(=O)C(C)(C2O)C1C3C(=O)O (stereo not drawn),24.6%,–
COc1cc(/C=C/C(=O)O[C@H]2[C@H](O)[C@@H](CO)O[C@@]2(CO)O[C@H]2O[C@H](COC(=O)c3ccc(O)cc3)[C@@H](O)[C@H](O)[C@H]2O)cc(OC)c1OC,16.9% [at 32.5 µM],–
CC(NC(=O)CC(=O)O)c1nc2ccccc2c(=O)[nH]1 (stereo not drawn),–,44.7 µM (active)
OC[C@H]1O[C@@H](OCCc2ccc(O)cc2)[C@H](O)[C@@H](O)[C@@H]1O,0.853%,–
CCOc1nc2cccc(C(=O)O)c2n1Cc1ccc(-c2ccccc2-c2noc(=O)[nH]2)cc1,-10.6%,–
CC(C)C1=CC2=CCC3[C@](C)(CCC[C@@]3(C)C(=O)O)C2CC1O (stereo partly drawn),32.4%,–
CC(C)(O)CNc1nc(Nc2ccnc(C(F)(F)F)c2)nc(-c2cccc(C(F)(F)F)n2)n1,-15.7% [at 57.1 µM],–
O=C(c1ccc(F)cc1)C1CCN(CCn2c(=O)nc3n(c2=O)CCCC3)CC1,29.1%,–
COc1c2c(c(C)c3c1C(=O)OC3)O[C@@]1(C)C[C@@H](O)[C@]34O[C@](OC)(CC[C@]3(C)[C@H]1C2)OC4(C)C,15.7% [at 57.1 µM],–
CC1(C)OC(=O)C(OCC2CC2)=C1c1ccc(S(C)(=O)=O)cc1,-23.4%,–
CC[C@H](/C=C/[C@@H](C)[C@H]1CC[C@H]2[C@@H]3CC=C4C[C@@H](O)CC[C@]4(C)[C@H]3CC[C@]12C)C(C)C,1.47% [at 11.5 µM],–
C=C(C(=O)OC)C1CCC2(C)C(O[C@@H]3O[C@H](CO)[C@@H](O)[C@H](O)[C@H]3O)CC(=O)C(C)C2C1O (stereo partly drawn),-15.1% [at 57.1 µM],–
CC1(C)C(=O)N2c3ccccc3[C@]3(CC(n4cnc5ccccc5c4=O)C(=O)O3)[C@H]2N1O (stereo partly drawn),12.5% [at 57.1 µM],–

# Test system: Zika virus NS2B-NS3 protease (linked construct)
# Test: Primary screen NINDS Rhodamine qHTS for Zika virus inhibitors (AID 1347160); note: nearly all actives have a fitted effect of over 55% in size
# Settings: purified NS2B-NS3 protease, Rhodamine110 substrate fluorescence; series mostly up to 57.1 µM; activity change, negative = inhibition: at the top concentration
# Summary of the method: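 Enzyme (25 nM, linked NS2B-NS3) was preincubated 15 min with compound in 10 mM Tris-HCl pH 8.0, 0.01% Tween 20. Rhodamine110 substrate (1.5 microM) was then added and fluorescence read at start and after 15 min.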
Structure (SMILES),"activity change, negative = inhibition",outcome
Cc1nn(C)c2c1C(c1ccc(C(F)(F)F)cc1)C(C#N)=C(N)O2 (stereo not drawn),-2.36%,–
CC1(C)CC[C@]2(C(=O)O)CC[C@]3(C)C(=CCC4[C@@]5(C)CCC(O[C@@H]6OC[C@H](O)[C@H](O)[C@H]6O[C@@H]6O[C@H](CO)[C@@H](O)[C@H](O)[C@H]6O)[C@@](C)(CO)C5CC[C@]43C)[C@@H]2C1 (stereo partly drawn),–,inactive [at 15.1 µM]
CC(=O)NC(CCC(=O)O)C(=O)NCCc1ccc(O)cc1 (stereo not drawn),6.17%,–
CC[C@@H](c1ccc(F)c(F)c1)n1c(C(=O)OC)c(-c2ccno2)[nH]c1=S,-23.8%,–
O=C(O)CCc1cc2ccoc2cc1O[C@@H]1O[C@H](CO[C@@H]2OC[C@](O)(CO)[C@H]2O)[C@@H](O)[C@H](O)[C@H]1O,2.14% [at 33.1 µM],–
CC(=O)c1cnc2ccc(-c3cc(Cl)c(O)c(Cl)c3)nc2c1NC1CCC(CN(C)C)CC1 (stereo not drawn),–,inactive; activator [at 10.7 µM]
C=CC(C)(O)CO[C@@H]1O[C@H](CO)[C@@H](O)[C@H](O)[C@H]1O (stereo partly drawn),-5.47%,–
CN(C)c1cccc(-c2c3c(=O)n(-c4ccccc4Cl)[nH]c3cc(=O)n2C)c1,11.5%,–
CC(=O)[C@@H]1CC[C@]2(C(=O)O)CC[C@]3(C)C(CCC4[C@@]5(C)CC[C@H](O)C(C)(C)C5CC[C@]43C)C12 (stereo partly drawn),-18.7% [at 33.1 µM],–
CN1C(=O)c2ccccc2-n2c(nc3ccccc3c2=O)/C1=C/c1ccccc1,4.97% [at 33.1 µM],–
